Measurements taken from PubChem BioAssay AID1159580 (chemical genetic matrix, 2015).
Several values for one entry are separate records, joined by “and”; a condition that tells them apart may be missing. Equal entries are not always repeated. Among all 5,500 compounds or so, about 2,000 (36%) were called active. Inconclusive results (about 18%) are left out. No stated cut-off is given here; in the data, active means normalized growth mostly below about 0.91 (no sharp cut-off); inconclusive means no clear call, values can overlap the other calls; inactive means mostly above about 0.92. Some of the results follow.

Assay: chemical genetic growth profiling, strain panel (AID 1159580);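 further: tested at 20 µM; growth read once vehicle control cultures reached saturation at 30 °C; 1 = growth at the plate median or of vehicle wells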
Details: S. cerevisiae deletion strains, growth OD

Measured: normalized growth

C=C1C2CC[C@@]3(C)[C@H](c4ccoc4)OC(=O)C[C@]13O[C@H]1CC(=O)C(C)(C)[C@H](C(O)C(=O)OC)[C@@]21C (some centres undefined)
inactive: locus YAL021C, strain ccr4, stronger effect = lower value 1.06 | locus YAL026C, strain drs2, stronger effect = lower value 0.995 | locus YAL030W, strain snc1, stronger effect = lower value 0.995 | locus YBL061C, strain skt5, stronger effect = lower value 0.985 | locus YBR009C, strain hhf1, stronger effect = lower value 1.05 | locus YBR021W, strain FUR4, stronger effect = lower value 0.993 | locus YBR023C, strain chs3, stronger effect = lower value 1.01 | locus YBR171W, strain sec66, stronger effect = lower value 0.994 | locus YBR229C, strain ROT2, stronger effect = lower value 1 | locus YBR231C, strain swc5, stronger effect = lower value 0.993 | locus YBR279W, strain paf1, stronger effect = lower value 1 | locus YCL011C, strain gbp2, stronger effect = lower value 1.02 | locus YCL016C, strain dcc1, stronger effect = lower value 1.01 | locus YCL029C, strain bik1, stronger effect = lower value 1.01 | locus YCL061C, strain MRC1, stronger effect = lower value 1 | locus YCL069W, strain vba3, stronger effect = lower value 0.997 | locus YCR088W, strain abp1, stronger effect = lower value 0.999 | locus YDL005C, strain med2, stronger effect = lower value 0.989 | locus YDL035C, strain GPR1, stronger effect = lower value 1.01 | locus YDL040C, strain nat1, stronger effect = lower value 0.998 | locus YDL074C, strain BRE1, stronger effect = lower value 1.02 | locus YDL101C, strain DUN1, stronger effect = lower value 1.01 | locus YDL134C, strain PPH21, stronger effect = lower value 1.01 | locus YDL185W, strain tfp1, stronger effect = lower value 1.01 | locus YDL192W, strain arf1, stronger effect = lower value 1.01 | locus YDR001C, strain nth1, stronger effect = lower value 1.02 | locus YDR069C, strain doa4, stronger effect = lower value 0.99 | locus YDR101C, strain arx1, stronger effect = lower value 0.994 | locus YDR137W, strain rgp1, stronger effect = lower value 0.959 | locus YDR159W, strain sac3, stronger effect = lower value 0.995 | locus YDR162C, strain NBP2, stronger effect = lower value 1.02 | locus YDR195W, strain ref2 0.961 | locus YDR297W, strain sur2, stronger effect = lower value 1.02 | locus YDR318W, strain mcm21, stronger effect = lower value 1.01 | locus YDR334W, strain swr1, stronger effect = lower value 0.997 | locus YDR335W, strain msn5, stronger effect = lower value 1.01 | locus YDR388W, stronger effect = lower value 1.01 | locus YDR392W, strain spt3, stronger effect = lower value 0.958 | locus YDR502C, strain sam2, stronger effect = lower value 1.02 | locus YEL003W, strain gim4, stronger effect = lower value 1 | locus YEL037C, strain rad23, stronger effect = lower value 1 | locus YEL061C, strain CIN8 (second series), stronger effect = lower value 0.996 | locus YER015W, strain faa2, stronger effect = lower value 1 | locus YER016W, strain bim1, stronger effect = lower value 0.997 | locus YER110C, stronger effect = lower value 1.01 | locus YER111C, strain swi4, stronger effect = lower value 0.994 | locus YER155C, strain BEM2 (second series), stronger effect = lower value 0.983 | locus YER155C, strain BEM2, stronger effect = lower value 0.994 | locus YER167W, strain BCK2, stronger effect = lower value 1.01 | locus YFR010W, strain ubp6, stronger effect = lower value 0.976 | locus YGL078C, strain dbp3, stronger effect = lower value 1.02 | locus YGL086W, strain mad1, stronger effect = lower value 1.01 | locus YGL167C, strain pmr1, stronger effect = lower value 1 | locus YGL173C, strain kem1, stronger effect = lower value 1 | locus YGL227W, strain vid30, stronger effect = lower value 0.991 | locus YGL240W, strain doc1, stronger effect = lower value 0.989 | locus YGL248W, strain PDE1, stronger effect = lower value 1.01 | locus YGL253W, strain hxk2, stronger effect = lower value 0.99 | locus YGR078C, strain PAC10, stronger effect = lower value 1.01 | locus YGR135W, strain pre9, stronger effect = lower value 1.02 | locus YGR252W, strain gcn5, stronger effect = lower value 1.01 | locus YHR013C, strain ard1, stronger effect = lower value 1.01 | locus YHR027C, strain rpn1, stronger effect = lower value 0.991 | locus YHR030C, strain SLT2, stronger effect = lower value 0.963 | locus YHR079C, strain IRE1 (second series), stronger effect = lower value 1.01 | locus YHR079C, strain IRE1, stronger effect = lower value 0.98 | locus YHR094C, strain hxt1, stronger effect = lower value 1.02 | locus YHR129C, strain ARP1, stronger effect = lower value 1 | locus YHR142W, strain chs7, stronger effect = lower value 1.01 | locus YHR200W, strain rpn10, stronger effect = lower value 1.02 | locus YIL066C, strain RNR3, stronger effect = lower value 1.02 | locus YIL073C, strain SPO22, stronger effect = lower value 1.03 | locus YIL125W, strain kgd1, stronger effect = lower value 1 | locus YIR030C, strain dcg1, stronger effect = lower value 1.01 | locus YJL092W, strain hpr5, stronger effect = lower value 1 | locus YJL095W, strain BCK1 (second series), stronger effect = lower value 1.01 | locus YJL095W, strain BCK1, stronger effect = lower value 1.02 and 0.96 | locus YJL115W, strain asf1, stronger effect = lower value 0.995 | locus YJL129C, strain trk1, stronger effect = lower value 0.976 | locus YJL134W, strain LCB3, stronger effect = lower value 1.01 | locus YJL154C, strain vps35, stronger effect = lower value 0.995 | locus YJL164C, strain tpk1, stronger effect = lower value 1.03 | locus YJL166W, strain qcr8, stronger effect = lower value 1.02 | locus YJL168C, strain set2, stronger effect = lower value 1.01 | locus YJL187C, strain SWE1 (second series), stronger effect = lower value 1.01 | locus YJL187C, strain SWE1, stronger effect = lower value 1 | locus YJR043C, strain POL32, stronger effect = lower value 0.999 | locus YJR066W, strain TOR1, stronger effect = lower value 0.932 | locus YJR075W, strain HOC1, stronger effect = lower value 1.01 | locus YKL009W, strain mrt4, stronger effect = lower value 0.992 | locus YKL068W, stronger effect = lower value 1.01 | locus YKL085W, strain MDH1 (second series), stronger effect = lower value 1.01 | locus YKL085W, strain MDH1, stronger effect = lower value 1.01 | locus YKL160W, strain elf1, stronger effect = lower value 1.02 | locus YKL190W, strain CNB1, stronger effect = lower value 1 | locus YKR001C, strain vps1, stronger effect = lower value 1.01 | locus YKR026C, strain gcn3, stronger effect = lower value 0.994 | locus YKR091W, strain srl3, stronger effect = lower value 1 | locus YLL001W, strain dnm1, stronger effect = lower value 0.969 | locus YLL026W, stronger effect = lower value 1 | locus YLL041C, strain sdh2, stronger effect = lower value 1 | locus YLR027C, strain aat2, stronger effect = lower value 0.983 | locus YLR039C, strain RIC1, stronger effect = lower value 1.05 | locus YLR058C, strain SHM2, stronger effect = lower value 1.02 | locus YLR102C, strain apc9, stronger effect = lower value 1.01 | locus YLR113W, strain HOG1, stronger effect = lower value 1.01 | locus YLR221C, strain rsa3, stronger effect = lower value 0.976 | locus YLR258W, strain gsy2, stronger effect = lower value 1.01 | locus YLR262C, strain YPT6 (second series), stronger effect = lower value 1.01 | locus YLR262C, strain YPT6, stronger effect = lower value 1.02 | locus YLR268W, strain sec22, stronger effect = lower value 1 | locus YLR320W, strain mms22, stronger effect = lower value 0.982 | locus YLR342W, strain FKS1 (second series), stronger effect = lower value 0.996 | locus YLR342W, strain FKS1, stronger effect = lower value 0.99 | locus YLR357W, strain rsc2, stronger effect = lower value 0.975 | locus YLR370C, strain arc18, stronger effect = lower value 1.01 | locus YLR371W, strain rom2, stronger effect = lower value 1.02 | locus YLR384C, strain iki3, stronger effect = lower value 0.984 | locus YLR418C, strain cdc73, stronger effect = lower value 1.02 | locus YML016C, strain PPZ1, stronger effect = lower value 1.01 | locus YML032C, strain rad52, stronger effect = lower value 1.01 | locus YML120C, strain ndi1, stronger effect = lower value 1.01 | locus YML124C, strain tub3, stronger effect = lower value 1.01 | locus YMR058W, strain fet3, stronger effect = lower value 0.99 | locus YMR078C, strain ctf18, stronger effect = lower value 1.02 | locus YMR125W, strain sto1, stronger effect = lower value 0.983 | locus YMR129W, stronger effect = lower value 0.998 | locus YMR205C, strain PFK2, stronger effect = lower value 1.03 | locus YMR223W, strain ubp8, stronger effect = lower value 1.01 | locus YMR231W, strain pep5, stronger effect = lower value 0.998 | locus YMR307W, strain GAS1, stronger effect = lower value 1.01 | locus YNL067W, strain RPL9B, stronger effect = lower value 1.01 | locus YNL071W, strain lat1, stronger effect = lower value 1.02 | locus YNL128W, strain TEP1, stronger effect = lower value 1.01 | locus YNL153C, strain GIM3, stronger effect = lower value 1.01 | locus YNL183C, strain NPR1, stronger effect = lower value 0.945 | locus YNL209W, strain ssb2, stronger effect = lower value 1.01 | locus YNL233W, strain BNI4, stronger effect = lower value 1 | locus YNL248C, strain rpa49, stronger effect = lower value 0.959 | locus YNL250W, strain rad50, stronger effect = lower value 1 | locus YNL271C, strain bni1, stronger effect = lower value 1.01 | locus YNL298W, strain CLA4, stronger effect = lower value 1.01 | locus YNL307C, strain MCK1, stronger effect = lower value 1.02 | locus YNL322C, strain KRE1 (second series), stronger effect = lower value 1 | locus YNR049C, strain mso1, stronger effect = lower value 0.995 | locus YNR052C, strain pop2, stronger effect = lower value 1.01 | locus YOL006C, strain TOP1, stronger effect = lower value 1.03 | locus YOL012C, strain htz1 1.49 | locus YOL147C, strain pex11, stronger effect = lower value 1.01 | locus YOR001W, strain rrp6, stronger effect = lower value 0.953 | locus YOR061W, strain CKA2, stronger effect = lower value 1.01 | locus YOR069W, strain VPS5, stronger effect = lower value 1.01 | locus YOR070C, strain gyp1, stronger effect = lower value 0.99 | locus YOR080W, strain dia2, stronger effect = lower value 1 | locus YOR083W, strain WHI5, stronger effect = lower value 1.04 | locus YOR106W, strain vam3, stronger effect = lower value 1.02 | locus YOR136W, strain idh2, stronger effect = lower value 1.01 | locus YOR144C, strain elg1, stronger effect = lower value 1 | locus YOR184W, strain ser1, stronger effect = lower value 1.02 | locus YOR231W, strain MKK1, stronger effect = lower value 0.983 | locus YOR265W, strain rbl2, stronger effect = lower value 1.01 | locus YOR270C, strain vph1, stronger effect = lower value 0.995 | locus YOR290C, strain snf2, stronger effect = lower value 1.03 | locus YOR316C, strain cot1, stronger effect = lower value 1.01 | locus YPL051W, strain arl3, stronger effect = lower value 0.984 | locus YPL078C, strain atp4, stronger effect = lower value 1.02 | locus YPL106C, strain sse1, stronger effect = lower value 1.05 | locus YPL240C, strain hsp82, stronger effect = lower value 0.998 | locus YPL256C, strain CLN2, stronger effect = lower value 0.981 | locus YPR119W, strain clb2, stronger effect = lower value 1.01 | locus YPR141C, strain kar3, stronger effect = lower value 1 | locus YPR163C, strain tif3, stronger effect = lower value 1.01 | locus YPR167C, strain met16, stronger effect = lower value 1.01 | strain wtn01, stronger effect = lower value 1
